Measured values taken from PubChem BioAssay (NCATS).
Results filed as inconclusive are left out. Activity calls are given as the source filed them. Calls come from the whole dose curve; as a rule, active = well fitted inhibition curve with a large enough effect; inconclusive = small, poorly fitted or top-dose-only effect; inactive = flat fitted curve, though single readings scatter.

What follows are molecules tested against Luciferin 4-monooxygenase (Photinus pyralis) (UniProt P08659) (assay: Biochemical firefly luciferase enzyme assay for NPC (AID 624030; note: nearly all actives have a fitted effect of over 70% in size;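 for activity change, negative = inhibition: 0% = DMSO and -100% = full luciferase inhibition by PTC124 control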)). Conditions: purified P. pyralis luciferase, luminescence, 5 min; series mostly up to 58.6 µM; activity change, negative = inhibition: at the top concentration.
Text: Charcot-Marie-Tooth-Association [CMTA] National Center for Advancing Translational Sciences [NCATS] Charcot-Marie-Tooth (CMT) disease was first characterized by Jean-Martin Charcot and Pierre Marie in France and, independently, by Howard Henry Tooth in England in 1886. CMT is one of the most common inherited neurological diseases, affecting approximately 1 in 2,500 Americans. […] The most prevalent type of CMT is known as CMT1A and caused by a duplication of the PMP22 gene which leads to over-expression of this protein. PMP22 is a glycosylated intrinsic membrane protein accounting for 2-5% of the myelin protein content, and its over-expression results in demyelination and subsequently axonal loss. A pair of cellular transcription-based assays was developed in the S16 rat Schwann cell lines (Hai, M., et al., 2002) stably transfected with orthogonal reporters - firefly luciferase (Fluc) and beta-lactamase (beta-Lac) - whose expression is driven by an intronic regulatory element of the PMP22 gene (Jones, E.A., et al., 2011) to recapitulate endogenous expression of PMP22. A comprehensive library of approved drugs, the NCGC Pharmaceutical Collection (Huang, R., et al., 2011), was screened in the cross-validating platform of the orthogonal reporter assays to identify drug modulators inhibitory towards PMP22 expression. A set of counter-screens was devised to address non-specific activity of the library. An ATP-dependent CellTiter-Glo assay (developed by Promega Corp) was utilized to control cell viability. In addition, biochemical Fluc enzyme assay was performed to assess direct inhibition of the Fluc enzymatic activity. References Hai, M., Muja, N., DeVries, G.H., Quarles, R.H. and Patel, P.I. Comparative analysis of Schwann cell lines as model systems for myelin gene transcription studies. J Neurosci Res, 2002. 69(4): pp 497-508 Huang, R., Southall, N., Wang, Y., Yasgar A., Shinn P., Jadhav, A. , Nguyen, D.-T. and Austin, C.P., The NCGC pharmaceutical collection: a comprehensive resource of clinically approved drugs enabling repurposing and chemical genomics. Sci Transl Med, 2011. 3(80): p. 80ps16.
Compounds were transferred to the plates in 23nl, and one microliter/well luciferase enzyme-buffer solution (10 nM P. pyralis luciferase and 50 mM Tris Acetate final concentrations) was dispensed yielding a final reaction volume of […]. Luciferase luminescence was measured by a ViewLux plate reader within 5 minutes of enzyme-buffer addition. The % activity was determined by normalizing to the average readings of PTC124 (a positive control) relative to DMSO (0% Activity). The concentration-effect curves were then classified based on curve quality (r2), response magnitude and degree of measured activity.
Potency is the fitted concentration of half-maximal effect.

Chain of Luciferin 4-monooxygenase (Photinus pyralis) (P08659 whole entry, looked up): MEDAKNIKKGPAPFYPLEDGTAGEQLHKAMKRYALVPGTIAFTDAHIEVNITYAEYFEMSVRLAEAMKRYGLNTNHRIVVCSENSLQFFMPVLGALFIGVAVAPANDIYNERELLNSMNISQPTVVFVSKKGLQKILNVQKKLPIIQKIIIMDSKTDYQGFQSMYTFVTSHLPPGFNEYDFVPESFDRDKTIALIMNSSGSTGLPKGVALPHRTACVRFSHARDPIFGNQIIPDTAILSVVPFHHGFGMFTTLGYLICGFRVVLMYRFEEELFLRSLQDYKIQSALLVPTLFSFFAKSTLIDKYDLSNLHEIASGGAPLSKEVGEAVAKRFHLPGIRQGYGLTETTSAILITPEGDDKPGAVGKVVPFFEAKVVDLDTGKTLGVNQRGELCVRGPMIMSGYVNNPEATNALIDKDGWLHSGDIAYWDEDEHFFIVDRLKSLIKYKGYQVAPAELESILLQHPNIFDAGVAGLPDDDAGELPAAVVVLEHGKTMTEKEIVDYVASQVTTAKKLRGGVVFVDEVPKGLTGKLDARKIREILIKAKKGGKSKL

Row | SMILES | activity change, negative = inhibition | Potency
1 | CC(C)(Sc1cc(C(C)(C)C)c(O)c(C(C)(C)C)c1)Sc1cc(C(C)(C)C)c(O)c(C(C)(C)C)c1 | 2.63% [at 24.9 µM] (inactive) | 
2 | CCn1cc(C(=O)O)c(=O)c2cc(F)c(N3CCNCC3)nc21 | 1.43% [at 24.9 µM] (inactive) | 
3 | CCc1cc(C(N)=S)ccn1 | 4.86% (inactive) | 
4 | CNCC[C@H](Oc1cccc2ccccc12)c1cccs1 | 13.5% (inactive) | 
5 | CC(C)Cn1cnc2c(N)nc3ccccc3c21 | -0.519% (inactive) | 
6 | CC(=O)[C@H]1CC[C@H]2[C@@H]3CCC4=CC(=O)CC[C@]4(C)[C@H]3CC[C@]12C | -0.688% (inactive) | 
7 | O=C(O)c1cccnc1 | 0.441% (inactive) | 
8 | Cc1cccc(Nc2ccncc2S(=O)(=O)NC(=O)NC(C)C)c1 | -0.0208% [at 24.9 µM] (inactive) | 
9 | Nc1nc(N)c2nc(CNc3ccc(C(=O)NC(CCC(=O)O)C(=O)O)cc3)cnc2n1 (stereo not given) | 0.685% (inactive) | 
10 | CNNCc1ccc(C(=O)NC(C)C)cc1 | 1.17% (inactive) | 
11 | CCOC(=O)[C@H](CCc1ccccc1)N[C@H]1CS[C@H](c2cccs2)CN(CC(=O)O)C1=O | -7.28% (inactive) | 
12 | CC(C)(C)C(=O)OCOP(=O)(COCCn1cnc2c(N)ncnc21)OCOC(=O)C(C)(C)C | -10.8% (inactive) | 
13 | Cc1oc(=O)oc1CN1CCN(c2cc3c(cc2F)c(=O)c(C(=O)O)c2n3C(C)S2)CC1 (stereo not given) | 2.46% (inactive) | 
14 | O=C(N[C@H](CO)[C@H](O)c1ccc([N+](=O)[O-])cc1)C(Cl)Cl | 1.51% [at 123 µM] (inactive) | 
15 | CNS(=O)(=O)Cc1ccc2[nH]cc(CCN(C)C)c2c1 | -1.29% (inactive) | 
16 | CN(C)c1ccc(C(=C2C=CC(=[N+](C)C)C=C2)c2ccc(N(C)C)cc2)cc1 |  | 12.8 µM (active)
17 | S=P(N1CC1)(N1CC1)N1CC1 |  | inactive
18 | CN(C)CCc1c[nH]c2ccc(CS(=O)(=O)N3CCCC3)cc12 | 0.453% (inactive) | 
19 | COCCCOc1cc(C[C@@H](C[C@H](N)[C@@H](O)C[C@H](C(=O)NCC(C)(C)C(N)=O)C(C)C)C(C)C)ccc1OC | -6.65% (inactive) | 
20 | CC(C)(C#N)c1cc(Cn2cncn2)cc(C(C)(C)C#N)c1 | 0.669% (inactive) | 

Row | SMILES | activity change, negative = inhibition | Potency
21 | O=C(O)c1cc(=O)[nH]c(=O)[nH]1 | -0.0112% (inactive) | 
22 | COc1cccc(N(C)C(=S)Oc2ccc3c(c2)CCCC3)n1 | -3.95% (inactive) | 
23 | CCCc1nc(C)c2c(=O)[nH]c(-c3cc(S(=O)(=O)N4CCN(CC)CC4)ccc3OCC)nn12 | -21.7% (inactive) | 
24 | CC(N)C12CC3CC(CC(C3)C1)C2 (stereo not given) | -1.43% (inactive) | 
25 | N=C(N)c1ccc(OCCCCCOc2ccc(C(=N)N)cc2)cc1 | 11.2% (inactive) | 
26 | O[C@@H](CNC[C@H](O)[C@H]1CCc2cc(F)ccc2O1)[C@@H]1CCc2cc(F)ccc2O1 | 7.8% (inactive) | 
27 | Cc1noc(NS(=O)(=O)c2ccc(N)cc2)c1C |  | inactive
28 | CCN(C)C(=O)Oc1cccc([C@H](C)N(C)C)c1 | -0.533% (inactive) | 
29 | COc1ncnc(NS(=O)(=O)c2ccc(N)cc2)c1OC | 4.61% (inactive) | 
30 | CCCN[C@H]1CCc2nc(N)sc2C1 | -0.213% (inactive) | 
31 | Cn1nnc2c(C(N)=O)ncn2c1=O | -7.92% (inactive) | 
32 | COc1nc(N)nc2c1ncn2[C@@H]1O[C@H](CO)[C@@H](O)[C@@H]1O | -1.17% (inactive) | 
33 | O=C(O)CSCC(=O)NC1CCSC1=O (stereo not given) | -0.623% (inactive) | 
34 | COc1cc(NCc2ccc3nc(N)nc(N)c3c2C)cc(OC)c1OC | -6.08% (inactive) | 
35 | Clc1ccccc1CN1CCc2sccc2C1 | -0.448% (inactive) | 
36 | CCCCCCNC(=O)n1cc(F)c(=O)[nH]c1=O | -0.269% (inactive) | 
37 | CC(C)NCC(O)c1ccc(NS(C)(=O)=O)cc1 (stereo not given) |  | inactive
38 | O=NN(CCCl)C(=O)NC1CCCCC1 | -3.2% (inactive) | 
39 | CN1CCCC(n2nc(Cc3ccc(Cl)cc3)c3ccccc3c2=O)CC1 (stereo not given) | 4.52% (inactive) | 
40 | CC(=O)CC(c1ccccc1)c1c(O)c2ccccc2oc1=O (stereo not given) | -7.55% (inactive) | 
